Source: PubChem BioAssay AID493170 (National Center for Advancing Translational Sciences (NCATS), 2011)
Records with an inconclusive call do not appear. Activity calls are given as the source filed them. The call rests on the fitted dose curve; in most records, active means well fitted inhibition curve with a large enough effect; inconclusive means small, poorly fitted or top-dose-only effect, or effect the other way; inactive means flat fitted curve, though single readings scatter.

Target: Ubiquitin carboxyl-terminal hydrolase 2 (Homo sapiens) (UniProt O75604)
Test: Ub-rhodamine 110 based assay for inhibitors Ubiquitin-specific Protease USP2a; further: nearly all actives have a fitted effect of over 50% in size
Conditions: USP2a Ub-rhodamine110 cleavage, fluorescence; series mostly up to 38.3 µM; activity change, negative = inhibition: at the top concentration
From the text: NIH Molecular Libraries Probe Centers Network [MLPCN] NIH Chemical Genomics Center [NCGC] MLPCN Grant: XO1-MH079852-01 PI Name: Nicholson, Ben. Progenra Inc, Malvern, PA NCGC Assay Overview: Homeostasis of cellular proteins is maintained through a combination of synthesis and degradation. The pathway that accounts for the majority of protein degradation is the ubiquitin-proteasomal pathway. Ubiquitin (Ub) is highly conserved in all cells and the generation of a multi-Ub chain typically targets proteins for degradation by the proteasome. However, ubiquitination is highly reversible and dynamic. Deubiquitination, the reverse process, is catalyzed through the action of enzymes referred to as isopeptidases or deubiquitinating enzymes (DUBs). This group of enzymes is collectively responsible for maintaining adequate pools of free ubiquitin and regulating the ubiquitination status of cellular proteins. The class of DUBs referred to as the ubiquitin-specific proteases (USP) family functions endoproteolytically to cleave Ub chains from a wide range of protein substrates. USP2a deubiquitinates fatty acid synthase (FASN) which has recently been identified as an emerging oncology target. To identify inhibitors of USP2a a cell-free assay was employed. This assay measures cleavage of a profluorescent substrate (Ub-Rhodamine 110; Boston Biochem Cat#: U-555) by USP2a. The assay gives a fluorescent read-out at excitation/emission wavelengths of 485/531. The USP2a enzyme was provided by Progenra, Inc. licensed for sale by LifeSensors, Inc.
NCGC Assay Protocol: The assay buffer, prepared fresh at the day of the assay, contains 20mM Tris-HCl pH 8.0, 2mM CaCl2, 2mM beta-Mercaptoethanol, 0.05% CHAPS. 3uL of 10 nM (5 nM final) USP2a, was dispensed into a medium-binding black solid Kalypsys 1,536 well plate using the Kalypsys dispenser. The assay plate was then pinned with 23nL compounds in DMSO with a Kalypsys pintool in columns 5-48 (0.3% final DMSO concentration). The negative control was buffer/DMSO only in column 3. The assay plate is incubated at RT for 30min. Subsequently, 3uL of 300 nM Ub-Rhod110 (150 nM final) was dispensed into the plate using a Kalypsys dispenser. Plates were read after every minute for 7 min on a ViewLux (Perkin Elmer) plate reader using the following wavelengths: Ex 485nm /Em 531nm. Data were normalized to the AC100 inhibition (buffer alone). Concentration-response curves were fitted to the normalized data and the concentration-response curves were then classified based on curve quality (r2), response magnitude and degree of measured activity. The time zero reading was used to flag fluorescence artifacts.
On the % scale 0 is the no-effect control and ±100 the full control effect; potency means the concentration at half of the fitted maximal effect.

Sequence of Ubiquitin carboxyl-terminal hydrolase 2 (Homo sapiens) (O75604 whole entry, looked up): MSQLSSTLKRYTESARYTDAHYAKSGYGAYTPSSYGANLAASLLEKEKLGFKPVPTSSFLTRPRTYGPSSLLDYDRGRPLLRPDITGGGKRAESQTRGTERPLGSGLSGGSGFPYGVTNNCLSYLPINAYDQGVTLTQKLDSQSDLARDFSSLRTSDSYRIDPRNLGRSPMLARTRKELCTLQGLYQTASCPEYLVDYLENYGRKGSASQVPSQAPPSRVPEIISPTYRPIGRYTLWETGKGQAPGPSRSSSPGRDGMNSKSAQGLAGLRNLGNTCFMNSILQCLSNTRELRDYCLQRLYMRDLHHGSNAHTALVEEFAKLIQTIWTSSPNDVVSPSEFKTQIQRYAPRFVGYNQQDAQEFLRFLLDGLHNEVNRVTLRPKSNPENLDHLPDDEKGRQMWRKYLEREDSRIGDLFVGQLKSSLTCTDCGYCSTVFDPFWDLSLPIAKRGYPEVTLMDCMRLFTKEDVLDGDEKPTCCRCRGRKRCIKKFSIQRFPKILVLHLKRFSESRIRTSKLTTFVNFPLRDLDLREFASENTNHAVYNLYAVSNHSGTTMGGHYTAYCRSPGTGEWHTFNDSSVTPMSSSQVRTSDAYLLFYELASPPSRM

Structure (SMILES)	Potency	activity change, negative = inhibition
NC(=O)c1c(NC(=O)CSc2nnc(-c3ccco3)n2-c2ccccc2)sc2c1CCC2	5.01 µM (active)	–
N=C1/C(=C\c2ccc(-c3cccc(Cl)c3)o2)C(=O)N=C2SC=C(c3ccccc3)N12	11.2 µM (active)	–
Cc1ccc(NC(=O)CN2C(=O)N/C(=C/c3ccco3)C2=O)cc1	3.98 µM (active)	–
COc1cccc(C(=O)NCc2ccc3[nH]c(C)cc3c2)c1	–	-1.49% (inactive)
CN(C)S(=O)(=O)c1ccc(C(=O)NCCN=C2NS(=O)(=O)c3ccccc32)cc1	–	-8.45% (inactive)
Cc1ccc(C)c(OCC(=O)Nc2cc(NC(=O)COc3cc(C)ccc3C)cc(C(=O)O)c2)c1	11.2 µM (active)	–
CCOc1ccc(NC(=O)c2cccc(-n3cnnn3)c2)cc1	–	1.58% (inactive)
O=C(c1ccccc1)N1CCN(C(=O)N2CCCCC2)CC1	–	0.808% (inactive)
CCCCC1NC(C(=O)O)CS1 (stereo not given)	–	-4.19% (inactive)
CCC1=[N+](CC(=O)c2ccc(Br)cc2)CCn2c(C)ccc21	–	-20.7% (inactive)
CCCCCCCCCCOC(=O)Cn1c(COc2ccccc2)[n+](C)c2ccccc21	–	-21.6% (inactive)
COCc1cc(C)nc(SCC[N+](C)(C)CC(=O)Nc2cccc(C(F)(F)F)c2)c1C#N	–	-7.94% (inactive)
CN1CCN(CCC(=O)N/N=C/c2cc([N+](=O)[O-])ccc2O)CC1	–	-4.22% (inactive)
C[C@@H]1CN([C@@H](C)CO)C(=O)c2cc(NC(=O)CCC(F)(F)F)ccc2O[C@H]1CN(C)S(=O)(=O)c1ccc(Cl)cc1	–	-7.59% (inactive)
Nc1c(C(=O)Nc2ccc3c(c2)OCCO3)nnn1CCc1ccccc1	–	2.3% (inactive)
Cc1ccc(Nc2cc(C)nc(NCc3ccccc3)n2)cc1	–	-3.78% (inactive)
Cc1ccc(S(=O)(=O)Nc2cc(C)c(O)c(S(=O)(=O)c3ccc(C)cc3)c2)cc1	–	-10.6% (inactive)
C=CC[C@H](CC(=O)OC(C)(C)C)C(=O)OC[C@@H]1CCCN1C(=O)[C@H](CC=C)CC(=O)N[C@H](CO)Cc1ccccc1	–	0.806% (inactive)
CCOC(=O)N1CCN(C(=O)c2cc3c(ccc4ccccc43)oc2=O)CC1	–	-9.22% (inactive)
Cc1cc(-c2csc(NC(=O)c3ccc(=O)[nH]c3)n2)c(C)n1Cc1ccccc1	12.6 µM (active)	–

Structure (SMILES)	Potency	activity change, negative = inhibition
O=C(CSc1ccc2nnc(-c3cccc(F)c3)n2n1)N1CCCc2ccccc21	–	-0.537% (inactive)
CC1=NN(C(=O)c2csc(C)c2C)C(O)(C(F)(F)F)C1 (stereo not given)	–	-1.72% (inactive)
Cc1ccc(Nc2nc(N)nc(CN3CCN(C(=O)c4ccco4)CC3)n2)cc1Cl	–	-14.7% (inactive)
Cc1noc(/C=C/c2ccco2)c1S(=O)(=O)N1CCC(C(=O)N2CCc3ccccc3C2)CC1	7.94 µM (active)	–
Cc1nc(NC(C)C)c2cnn(CCc3ccccc3)c2n1	–	-4.79% (inactive)
COC(=O)c1[nH]c(=O)c2ccccc2c1OCc1ccccc1	–	5.2% (inactive)
O=C(Nc1cnn(Cc2ccccc2)c1)c1nc2ncccn2n1	–	-2.39% (inactive)
Cc1cc(C)n(C(=O)c2cccc(S(=O)(=O)N3CCCC3)c2)n1	–	2.63% (inactive)
NC(=O)C[C@@H]1N[C@]2(C(=O)Nc3ccccc32)[C@@H]2C(=O)N(c3cc(C(F)(F)F)ccc3Cl)C(=O)[C@H]12	–	-1.09% (inactive)
O=c1c2c3nc4ccccc4nc3n(Cc3ccccc3)c2ncn1Cc1ccco1	11.2 µM (active)	–
CCOC(=O)c1c(C)[nH]c(C(=O)COC(=O)CSC)c1C	–	-1.67% (inactive)
Cc1ccc(C)c(S(=O)(=O)N2CCN(C(=O)/C=C/c3ccco3)CC2)c1	10 µM (active)	–
CCN(CC)c1ccc2nc3ccccc3[n+](CC)c2c1	–	-12.3% (inactive)
COc1ccc(NC(=O)CSc2ncccc2C(=O)OC(C)C)cc1OC	–	-5.2% (inactive)
O=C(Nc1ccc(Oc2ccc(Cl)cc2)cc1)c1ncn[nH]1	–	0.92% (inactive)
Cc1c(NC(=O)C2CCCN2S(=O)(=O)c2ccc(Cl)cc2)c(=O)n(-c2ccccc2)n1C (stereo not given)	–	-5.13% (inactive)
Cc1cccc(OCC(=O)Nc2ccc(N3CCCC3)cc2)c1C	11.2 µM (active)	–
COc1cc2cc(CN(CCN3CCCC3)C(=O)Nc3ccc(F)cc3)c(=O)[nH]c2cc1OC	–	-12.5% (inactive)
CC(C)Oc1ccc(C(=O)Nc2ccc(N3CCCC3)cc2)cc1	10 µM (active)	–
CC1Cc2ccccc2N1C(=O)Cn1c(=O)oc2cc(S(=O)(=O)NC3CCCC3)ccc21 (stereo not given)	–	-25.2% (inactive)
